In PubChem BioAssay (NCATS) one finds Potency data, which are given here for 38 molecules.

Structures are written as SMILES. Records with an inconclusive call do not appear. Activity calls are given as the source filed them. Unless noted, calls come from the whole dose curve; as a rule, active = well fitted curve in the direction sought with a large enough effect; inconclusive = small, poorly fitted or top-dose-only effect, or another doubt; inactive = no such curve, though single readings can be large; an effect the other way counts as inactive or inconclusive.

Experiment [1] has as its target Aldehyde dehydrogenase, mitochondrial (Homo sapiens) (UniProt P05091). In words: qHTS for Inhibitors of the Aldehyde Dehydrogenase Family (ALDH2) Confirmatory screens (AID 2061303; active = well fitted inhibition curve with a large enough effect; title and protocol of this record describe different tests; note: nearly all actives have a fitted effect of over 45% in size; note: potency is the fitted concentration of half-maximal effect).
Experiment [2] addresses Retinaldehyde dehydrogenase 3 (Homo sapiens) (UniProt P47895). In words: qHTS for Inhibitors of the Aldehyde Dehydrogenase Family (ALDH1A3) Confirmatory screens (AID 2061311; note: nearly all actives have a fitted effect of over 60% in size; note: potency is the fitted concentration of half-maximal effect). (In qHTS, concentration-response curves come from the screen itself.)
Experiment [3] concerns the target Retinal dehydrogenase 2 (Homo sapiens) (UniProt O94788). In words: qHTS for Inhibitors of the Aldehyde Dehydrogenase Family (ALDH1A2) Confirmation screens (AID 2061314). Note: nearly all actives have a fitted effect of over 65% in size. Note: potency is the fitted concentration of half-maximal effect.
Experiment [4] has as its target Aldehyde dehydrogenase 1A1 (Homo sapiens) (UniProt P00352). The experiment in a line: qHTS for Inhibitors of the Aldehyde Dehydrogenase Family (ALDH1A1) Confirmatory screens (AID 2061316). Note: nearly all actives have a fitted effect of over 65% in size. Note: potency is the fitted concentration of half-maximal effect.
Experiment [5] has as its target Retinaldehyde dehydrogenase 3 (Homo sapiens) (UniProt P47895). In words: qHTS for Inhibitors of the Aldehyde Dehydrogenase Family (ALDH1A3) Primary screen (AID 2061315).
The target in experiment [6] is Aldehyde dehydrogenase, mitochondrial (Homo sapiens) (UniProt P05091). The experiment in a line: qHTS for Inhibitors of the Aldehyde Dehydrogenase Family (ALDH2) Primary screen (AID 2061308). Note: nearly all actives have a fitted effect of over 55% in size.

Regarding `CCc1cc(N2CCOC(c3ccc4cc(OC)ccc4c3)C2)nc(C)n1` (centres undefined), the Potency result in experiment [1], in experiment [2], in experiment [3] and in experiment [4] was “inactive” throughout.
In the case of `CCOC(=O)c1ccc(N2CCN(c3cccc(Cl)c3)CC2)c(NC(=O)Nc2ccc(Cl)cc2)c1`, the Potency entry in experiment [1], in experiment [2], in experiment [3] and in experiment [4] was “inactive” in each case.
For the molecule `CC(C)Sc1ncc(Cl)c(C(=O)Nc2nc3ccc(S(C)(=O)=O)cc3s2)n1`, the Potency result in experiment [1], in experiment [2], in experiment [3] and in experiment [4] was “inactive” each time.
For the molecule `CN(c1ccccc1)c1ccc(CNc2nn3c(=O)c4ccccc4nc3s2)cc1`, the Potency in experiment [1] was 11.2 µM (active); in experiment [2] it was 12.6 µM (active); in experiment [4], 8.96 µM (active). The Potency result in experiment [3] and in experiment [5] was “inactive” in each case.
Turning to `COc1cccc(N2CCN(c3nc(C(=O)NCc4cccc(C)c4)cs3)CC2)c1`, the Potency result in experiment [1], in experiment [2] and in experiment [3] was “inactive” throughout.
On to `NCCCNc1ncnc2ccc(-c3ccc4c(c3)OCO4)cc12`, for which the Potency entry in experiment [1] and in experiment [6] was “inactive” throughout. For the same molecule, in experiment [4], the Potency is 11.3 µM (active).
In the case of `CCOC(=O)Cn1c(=O)oc2cc(S(=O)(=O)N3CCN(c4ccc(C(C)=O)cc4)CC3)ccc21`, the Potency was 7.08 µM (active) in experiment [1] and 0.355 µM (active) in experiment [2]. Moreover, in experiment [3], the Potency entry is “inactive”.
Turning to `CC(C)c1ccc(S(=O)(=O)c2cnc(SCC(=O)Nc3ccc4c(c3)OCCO4)[nH]c2=O)cc1`, the Potency result in experiment [1], in experiment [2] and in experiment [5] was “inactive” throughout. For the same molecule, in experiment [3], the Potency is 10.1 µM (active).
Regarding `O=C(Nc1ccc(N2CCOCC2)c(F)c1)Nc1nnc(-c2ccncc2)s1`, the Potency result in experiment [1], in experiment [6] and in experiment [5] was “inactive” each time.
For `O=C(Nc1cccc(-c2ccc(N3CCOCC3)nn2)c1)Nc1cccc(C(F)(F)F)c1`, the Potency result in experiment [1], in experiment [2] and in experiment [4] was “inactive” throughout.
Regarding `COc1ccc(-c2ccc(CNc3ccc4[nH]c(=O)[nH]c4c3)o2)cc1Cl`, the Potency in experiment [1] is 1.82 µM (active); in experiment [4], 7.26 µM (active).
As for `O=C(CCC#CCSc1nnc(-c2cccc3ccccc23)o1)c1ccccc1`, the Potency in experiment [1] was 20.1 µM (active). Further, the Potency entry in experiment [5] was “inactive”.
With `COc1ccc(N2CCN(S(=O)(=O)c3ccc4c(c3)CC(=O)N4)CC2)cc1`, the Potency result in experiment [1], in experiment [2] and in experiment [5] was “inactive” in each case. Further, in experiment [4], the Potency was 5.17 µM (active).
For `O=C(OCC#CCSc1nnc(-c2cccc3ccccc23)o1)c1ccco1`, the Potency in experiment [1] and in experiment [4] was 6.34 µM (active) in each case. Moreover, the Potency result in experiment [5] was “inactive”.
On to `COC(=O)[C@H](Cc1ccc(OC)cc1)NC(=O)[C@@H]1CNCCN1S(=O)(=O)c1ccccc1`, for which the Potency entry in experiment [1] and in experiment [3] was “inactive” in each case.
In the case of `COc1ccc(NC(=O)CN(C)S(=O)(=O)c2ccc(C(=O)N3CCOCC3)s2)cc1`, the Potency result in experiment [1] and in experiment [3] was “inactive” each time.
As to `CC(=O)Nc1sc2c(c1-c1nc3ccccc3s1)CCN(Cc1ccccc1)C2`, the Potency entry in experiment [1] and in experiment [5] was “inactive” throughout. For the same molecule, the Potency in experiment [2] is 25.1 µM (active).
On to `N#Cc1c(-c2cccc(Br)c2)no[n+]1[O-]`, for which the Potency result in experiment [1] and in experiment [5] was “inactive” throughout. Besides, the results for the Potency in experiment [3] and in experiment [4] were 3.57 µM (active) and 12.7 µM (active), respectively.
Turning to `CC(C)N1CCc2c(sc(NC(=O)Cc3ccccc3)c2-c2nc3ccccc3s2)C1`, the Potency result in experiment [1], in experiment [2], in experiment [5] and in experiment [4] was “inactive” each time.
As for `CC(C)NC(=O)c1nc(-c2cccnc2)c2cnccn12`, the Potency result in experiment [1] and in experiment [4] was “inactive” throughout.
As to `CC(C)c1ccc(NC(=O)N2CCN(c3ccc(Cl)c(Cl)c3)CC2)cc1`, the Potency entry in experiment [1] and in experiment [4] was “inactive” throughout.
Regarding `COc1cc(O)c(C(CC(=O)N2CCN(c3ccc(F)cc3)CC2)c2ccc3c(c2)OCO3)c(OC)c1` (centres undefined), the values for the Potency in experiment [1] and in experiment [2] were 17.8 µM (active) and 12.7 µM (active), respectively. For the same molecule, in experiment [5], the Potency result was “inactive”.
As for `O=C(NCCN1CCN(c2ccccc2)CC1)Nc1cccc(Br)c1`, the Potency entry in experiment [1] and in experiment [3] was “inactive” each time.
In the case of `[O-][n+]1onc(-c2ccccc2)c1CO`, the Potency entry in experiment [1], in experiment [3] and in experiment [5] was “inactive” throughout.
On to `CC(C)NS(=O)(=O)c1ccc(OCC(=O)N2CCN(c3ccccc3F)CC2)cc1`, for which the Potency entry in experiment [1] and in experiment [3] was “inactive” in each case.
As to `COC(=O)c1ccc(NC(=O)CN2CCN(c3ccc(Cl)cc3)CC2)cc1`, the Potency in experiment [1] and in experiment [3] was 18.2 µM (active) each time.
`CC(C)N1CCc2c(sc(NC(=O)C3CC3)c2-c2nc3ccccc3s2)C1`: the Potency result in experiment [1] and in experiment [5] was “inactive” in each case. In addition, the Potency in experiment [3] is 5.65 µM (active); in experiment [4], 7.98 µM (active).
On to `CCN(CC)c1ccc(NC(=O)Nc2ccc(C(C)=O)cc2)cc1`, for which the Potency entry in experiment [1], in experiment [3] and in experiment [5] was “inactive” in each case.
As for `Oc1ccc(Nc2nc(-c3ccncc3)nc3ccccc23)cc1F`, the Potency entry in experiment [1] and in experiment [5] was “inactive” each time.
For `Brc1ccc(-c2ccc(C3Nc4cccc5cccc(c45)N3)o2)cc1`, the Potency was 0.896 µM (active) in experiment [1], 7.12 µM (active) in experiment [2] and 10.1 µM (active) in experiment [4].
As for `O=C([C@@H]1C[C@H](Oc2ccccc2)CN1S(=O)(=O)c1cccc(F)c1)N1CCOCC1`, the Potency result in experiment [1] and in experiment [3] was “inactive” each time.
Take `COc1ccc(-n2cc(C(=O)Nc3cc(F)ccc3F)c3ccccc3c2=O)cc1`: the Potency result in experiment [1] and in experiment [3] was “inactive” in each case. Further, in experiment [4], the Potency was 11.5 µM (active).
For `CC(C)(C)OC(=O)N1CCN(c2ccc(NCc3ccc(-c4ccc(C#N)cc4)s3)cc2)CC1`, the results for the Potency in experiment [1] and in experiment [4] were 0.179 µM (active) and 12.7 µM (active), respectively. The Potency entry in experiment [3] and in experiment [5] was “inactive” each time.
Turning to `CC(=O)Nc1sc2c(c1-c1nc3ccccc3s1)CNCC2`, the Potency is 20.1 µM (active) in experiment [1] and 8.96 µM (active) in experiment [4]. The Potency entry in experiment [5] was “inactive”.
Take `COc1ccc(C2=Nn3c(nnc3-c3ccccc3OC)SC2)c(OC)c1`: the Potency result in experiment [1], in experiment [2] and in experiment [5] was “inactive” throughout. Further, the Potency in experiment [4] was 14.2 µM (active).
Turning to `O=C1c2ccccc2NC(c2ccc(-c3cccs3)o2)N1O` (centres undefined), the figures for the Potency in experiment [1], in experiment [3] and in experiment [4] were 11.2 µM (active), 7.98 µM (active) and 6.34 µM (active), respectively. Moreover, in experiment [5], the Potency result was “inactive”.
On to `COc1ccc(S(=O)(=O)N2C[C@@H](Oc3ccccc3)C[C@@H]2C(=O)N2CCOCC2)cc1`, for which the Potency entry in experiment [1] and in experiment [3] was “inactive” throughout.
As to `COc1ccc(-c2no[n+]([O-])c2C#N)cc1`, the Potency entry in experiment [1] and in experiment [5] was “inactive” each time.
